# Measured values taken from PubChem BioAssay (NCI).
# About 83,000 compounds went through this panel and 20% of them were active in at least one assay; those are over-represented in the sample as a whole.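 Single-dose data. Exposure time 48 hours. Values below 10 considered active.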 A number with no mark means an inactive call. The source made the active and inactive calls.
# How the values were obtained:
# Test in all cases: NCI-60 one-dose screen, 48 h (100 = growth as untreated, 0 = no growth, -100 = all killed)
# Details in all cases: 10 µM unless noted
# NCI-H23 lung = system: NCI-H23 lung
# NCI-H226 lung = system: NCI-H226 lung
# NCI-H322M lung = system: NCI-H322M lung
# HOP-62 NSCLC = system: HOP-62 NSCLC
# NCI-H460 lung = system: NCI-H460 lung
# HOP-92 NSCLC = system: HOP-92 NSCLC
# NCI-H522 lung = system: NCI-H522 lung
# A549/ATCC NSCLC = system: A549/ATCC NSCLC
# 786-0 renal = system: 786-0 renal
# COLO 205 colon = system: COLO 205 colon
Compound,growth (NCI-H23 lung),growth (NCI-H226 lung),growth (NCI-H322M lung),growth (HOP-62 NSCLC),growth (NCI-H460 lung),growth (HOP-92 NSCLC),growth (NCI-H522 lung),growth (A549/ATCC NSCLC),growth (786-0 renal),growth (COLO 205 colon)
Cc1nn(-c2ccccc2)c2nc3c(c(-c4ccc(Cl)cc4)c12)CNC1(CCSCC1)N3,97.4%,81.2%,100%,93.6%,99.6%,74.1%,110%,87%,105%,94.5%
C[C@@H]1N=C(c2ccc3ccccc3n2)Nc2nc3ccccn3c2C1=O,86.3%,94.4%,97.3%,75.1%,97.2%,97.2%,102%,105%,98.3%,113%
COc1ccc(OC)c2c1[nH]c(=O)c1c3ncccc3cn21,34.4%,32.2%,48.5%,31.7%,-3.99% (active),57.4%,29.7%,13.5%,34.7%,22.8%
CCN(CC)CCCNc1ccc(Nc2ccc(OC)cc2)cc1,92.3%,110%,83.3%,98.1%,64.2%,83.6%,64%,92.1%,94.2%,85.7%
CCOc1ccccc1-n1c(CN2CCN(C(=O)COc3ccc(CNCCCCCCN4C5CCCC4CC(OC(=O)Nc4cc(C)ccc4OC)C5)cc3)CC2)nc2ccccc2c1=O (stereo not given),-82.6% (active),-73.5% (active),-98.1% (active),-92% (active),-90.9% (active),-90.2% (active),-86.7% (active),-88.2% (active),-89.6% (active),-85.1% (active)
O=C1c2cccc(NCCN=Cc3cc([N+](=O)[O-])ccc3O)c2C(=O)c2c(NCCN=Cc3cc([N+](=O)[O-])ccc3O)cccc21,75%,77%,77%,55.4%,53.4%,62.4%,45%,84.6%,82.6%,55.9%
CC(C)(C)n1cc(-c2ccnc(NCCCNS(=O)(=O)c3ccccc3)c2)c(-c2ccccc2)n1,76.9%,82.5%,88.9%,90.7%,78.9%,24.5%,74.6%,63.5%,56.4%,57.4%
CN1CCN(C(=O)c2c3c(n4ccccc24)C(=O)c2ncccc2C3=O)CC1,26.8%,69.5%,47.2%,27.3%,16.4%,85.4%,51.7%,51.3%,56.3%,78.2%
O=[N+]([O-])c1ccc(C2CC(c3ccccc3)=Nc3ccccc3S2)cc1 (stereo not given),94.4%,118%,107%,112%,101%,81%,94.6%,105%,105%,118%
CNS(=O)(=O)c1n[nH]nc1-c1cc(C(C)(C)C)c(O)c(C(C)(C)C)c1,105%,104%,102%,84.7%,109%,80.2%,80.2%,89.5%,91.2%,103%
O=C1NC(=Nc2ccc(Cl)cc2)S/C1=C\c1cn(-c2ccccc2)nc1-c1ccccc1,93.4%,93.4%,89.5%,99.6%,44.6%,-0.936% (active),75.4%,34.9%,85.5%,96.7%
O=C(CSc1nccc(Nc2ccc(S(=O)(=O)Nc3nccs3)cc2)n1)c1ccc(F)cc1,97.6%,102%,106%,106%,106%,106%,88.6%,104%,103%,108%
COc1cccc(-c2nn(-c3ccccc3)cc2-c2ccnc(NCCNC(=O)c3ccccc3)c2)c1,61.4%,70.4%,109%,60.7%,63.7%,52.8%,56.7%,41.8%,54.4%,62.6%
CC1=NOC(=O)/C1=C\c1ccc(O)cc1,102%,108%,95.2%,99.5%,109%,101%,97.5%,97.4%,101%,109%
COc1cccc(C(=O)NCCNc2cc(-c3cn(-c4ccccc4)nc3-c3cccc(OC)c3)ccn2)c1,59.7%,77.3%,92.6%,61%,57.4%,46.2%,35.8%,43.6%,50.5%,59%
CC1(C)CC(=O)C2=C(C1)N(c1ccc(OC(F)(F)F)cc1)C(N)=C(C#N)C2c1ccc(Cl)cc1 (stereo not given),85.6%,90.7%,91.3%,72.7%,93.7%,58.5%,63.1%,76.3%,78.6%,96.6%
COc1cccc(-c2nc3sccn3c2/C=C/C(=O)c2ccc(C(F)(F)F)cc2)c1,95%,88.6%,87.5%,100%,83.7%,66.4%,55.6%,85.1%,82.1%,102%
CC(C)C(=O)Nc1n[nH]c2cc(-c3cccc(NS(=O)(=O)C4CC4)c3)ccc12,53.6%,60%,96.2%,66.5%,84.4%,72.7%,40.8%,80.3%,89.2%,84.7%
CN(C)CCCn1c(=O)c2ccccc2c2ccccc21,76.8%,87.6%,98.5%,80.1%,66.5%,45.5%,53.1%,87.2%,68.4%,55%
CC1CC2Oc3ccc(Cl)cc3C(=O)N2O1 (stereo not given),99.5%,99.3%,126%,101%,108%,86.4%,108%,98%,104%,108%
COc1cc(C(=O)/C=C/c2c(C(F)(F)F)nc3sccn23)cc(OC)c1OC,1.76% (active),29.1%,13.8%,4.69% (active),-72.1% (active),40.1%,-63.1% (active),11.3%,3.07% (active),-76.7% (active)
